# The supplement of paper PMC6555819
# Experiments:
# Assay in all cases: PBM binding z-score (relative to random genomic background probes); higher = stronger binding; sequences stand for … in GC…GCGATTGACAGCGTAGAATGAAGG
# [1] = system: FXR:RXRa (NR concentration 270 nM, RXRa partner concentration 90 nM)
# Method in brief: (§1)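 Random background probes are the reference for binding z-scores. These scores derive from regression-normalized fluorescence on custom Agilent 4×180K protein-binding microarrays incubated 1 h with ligand-free nuclear receptor dimers. Binding was detected with antibodies against each partner (one per run).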
# [2] = system: LXRa:RXRa (NR concentration 270 nM, RXRa partner concentration 90 nM)
# Method in brief: as §1
# [3] = system: LXRa homodimer (NR concentration 270 nM)
# Method in brief: as §1
# [4] = system: LXRb:RXRa (NR concentration 270 nM, RXRa partner concentration 90 nM)
# Method in brief: as §1
# [5] = system: LXRb homodimer (NR concentration 270 nM)
# Method in brief: as §1
# [6] = system: PPARa:RXRa (NR concentration 270 nM, RXRa partner concentration 90 nM)
# Method in brief: as §1
# [7] = system: PPARg:RXRa (NR concentration 180 nM, RXRa partner concentration 90 nM)
# Method in brief: as §1
# [8] = system: PPARg:RXRa 270nM:90nM, anti-RXR (NR concentration 270 nM, RXRa partner concentration 90 nM)
# Method in brief: as §1
# [9] = system: PPARg:RXRa 30nM:10nM, anti-RXR (NR concentration 30 nM, RXRa partner concentration 10 nM)
# Method in brief: as §1
# [10] = system: PPARg:RXRa 90nM:30nM, anti-RXR (NR concentration 90 nM, RXRa partner concentration 30 nM)
# Method in brief: as §1
# [11] = system: PPARg:RXRa DBDmut IVT, anti-RXR (DBD mutation: RXRa K156A/R161A, NR concentration 270 nM, RXRa partner concentration 90 nM)
# Method in brief: as §1
# [12] = system: PPARg:RXRa IVT, anti-PPARg (NR concentration 270 nM, RXRa partner concentration 90 nM)
# Method in brief: as §1
# [13] = system: PPARg DBDmut:RXRa IVT, anti-PPARg (DBD mutation: PPARg1 K132A/R137A, NR concentration 270 nM, RXRa partner concentration 90 nM)
# Method in brief: as §1
# [14] = system: PPARg DBDmut IVT, anti-PPARg (DBD mutation: PPARg1 K132A/R137A, NR concentration 270 nM)
# Method in brief: as §1
# [15] = system: PPARg homodimer (NR concentration 180 nM)
# Method in brief: as §1
# [16] = system: PXR:RXRa (NR concentration 270 nM, RXRa partner concentration 90 nM)
# Method in brief: as §1
# [17] = system: PXR homodimer (NR concentration 270 nM)
# Method in brief: as §1
# [18] = system: RARa:RXR (NR concentration 270 nM, RXRa partner concentration 90 nM)
# Method in brief: as §1
# [19] = system: RARa homodimer (NR concentration 270 nM)
# Method in brief: as §1
# [20] = system: RARb:RXRa (NR concentration 270 nM, RXRa partner concentration 90 nM)
# Method in brief: as §1
Sequence,PBM binding z-score [1],PBM binding z-score [2],PBM binding z-score [3],PBM binding z-score [4],PBM binding z-score [5],PBM binding z-score [6],PBM binding z-score [7],PBM binding z-score [8],PBM binding z-score [9],PBM binding z-score [10],PBM binding z-score [11],PBM binding z-score [12],PBM binding z-score [13],PBM binding z-score [14],PBM binding z-score [15],PBM binding z-score [16],PBM binding z-score [17],PBM binding z-score [18],PBM binding z-score [19],PBM binding z-score [20]
TAGCCTAGGTCATGGCCCAGTATACCACGCGAAC,4.7,3.85,0.774,2.64,-0.293,4.33,4.27,3.99,1.14,2.95,1.98,4.42,0.172,-0.0252,3.1,1.91,-0.224,3.53,0.397,4.01
GCTTACGGGTCAAAGGTTAGAGCATGAATAGAAT,7.32,5.34,0.175,5.27,-0.0451,6.73,10.6,8.89,8.08,9.45,4.34,5.74,0.587,1.17,3.25,5.59,0.235,7.74,0.552,4.37
ATCTCTAGATAACCAAGTTCAGTGAATGCCGAAC,0.0637,0.348,0.591,0.348,0.0515,-0.00769,0.236,-0.141,0.124,-0.0247,-0.316,0.0781,0.627,0.782,0.44,1.1,1.09,0.424,0.885,0.556
TAGCCTATGTCATGCGGGCCAGTATAGTGTCGGC,-0.542,-0.522,-0.975,-0.937,-0.855,-0.683,0.11,-0.476,-0.612,-0.433,-0.318,0.0427,-0.339,-0.807,-1.01,-0.639,-1.13,-0.718,-1.4,0.113
ATCTCTAGGTAAAATTTCAGTGAATCCCGAGGAT,0.303,0.0302,-0.0647,0.162,1.26,0.181,0.177,0.563,0.504,0.487,1.67,1.35,0.773,1.87,0.138,-0.0385,-0.0342,0.0546,0.744,0.377
AATACAGGGTCATAGTAGGCCAGAGTACGCACAG,7.09,6.14,2.31,4.62,1.5,5.82,6.42,5.33,2.62,4.34,2.62,4.56,1.47,2.3,2.67,4.36,0.689,4.7,0.787,4.05
CCTTACGGGTCGCTCCAGGTTATAGCATCGGAGT,1.38,2.13,-0.172,0.57,-0.524,1.24,0.136,0.211,-0.551,-0.391,0.145,0.244,-1.18,-0.791,0.495,1.93,-0.171,1.02,-0.313,1.22
TCATATAAGTAATACAGGTGAAAGTCGGCATCTA,1.33,1.22,0.589,1.15,0.275,1.79,1.29,2.38,4.28,3.42,3.37,1.87,0.985,0.83,1.07,0.888,0.782,1.1,1.95,0.567
CCGAGTAGGTTATGAGGCATTCAGGCAACGGTGA,-0.0177,0.0841,-0.0523,-0.158,-0.156,1.02,1.3,2.22,0.331,1.44,2.79,2.1,-0.794,-0.318,0.571,-0.101,-0.42,0.567,-0.00223,0.501
TGAATGAGGTTAAAGATCAGGTAACGTGGCGTCG,3.32,2.73,-0.204,1.82,0.134,4.75,5.6,5.96,4.89,6.01,2.2,3.62,0.604,0.742,0.811,2.19,0.0433,3.18,0.33,2.01
GCATATAGGTAATACAAGGTAAAAGTCCGATTGT,1.02,0.511,-0.476,-0.189,-0.093,0.669,1.14,0.607,-0.0355,0.325,3.98,2.51,0.397,1.1,0.166,0.0106,-0.11,0.364,0.741,-0.207
CCGACTGGGGCATAAGGTTACCATGAGCCAGCCC,0.192,1.36,-0.247,0.153,-1.3,1.9,2.48,3.24,1.36,2.8,2.64,3.31,-0.794,-1.56,0.331,0.16,-0.667,1.16,0.564,1.55
TCTTGTAGATCAGCACGTTAAGAAAGCTGGCCAA,0.121,0.0301,-0.232,-0.0159,-0.411,0.18,-0.291,0.766,2.47,1.43,1.32,-0.181,-0.456,-0.271,-0.311,0.0608,0.0555,0.441,0.0158,-0.204
CCTAATGGGCCATTCAGAGGTCATTGATCATATG,2.75,4.67,6.94,4.05,1.04,3.68,1.37,2.27,0.458,1.54,2.5,2.39,0.168,0.266,2.02,4.59,1.84,4.39,0.847,3.27
CGAACTAGGTCAGAACAGGAGAGTGAAGGATGAT,0.927,0.589,-0.174,0.371,-0.252,3.11,5.25,4.6,1.34,3.7,7.25,7.15,1.13,1.4,0.511,0.126,-0.235,0.576,0.206,2.94
TCTATCAGGCCAGAGGGTCACTCAAGAGGTACGG,1.28,1.42,-0.272,1.32,0.048,2.51,1.7,2.98,3.16,3,1.69,1.3,-0.288,-0.122,1.01,1.83,0.211,2.39,0.259,2.52
AGAATGAGGTTATACGTATATCAGGGAAGAAAGT,2.23,2.1,0.245,2.04,0.468,3.47,2.58,2.29,1.04,1.85,2.88,2.25,1.21,1.56,1.21,1.45,0.473,1.92,0.666,1.44
CCGAGTGGGGCAAAGGTTACCATACTCAGTACGA,1.45,1.82,0.144,2.37,-0.506,5.65,11,9.62,8.52,11,4.47,6.13,0.0641,-0.366,3,2.82,0.105,4.13,0.606,2.44
GCTATTAGTTGAAAGGGCTACCGAATGATTCTCG,-0.348,-0.291,-0.117,-0.32,-0.468,0.0178,0.531,1.52,0.317,1.21,0.511,-0.182,-0.304,0.104,0.707,-0.465,-0.174,-0.0219,0.6,0.408
CAAACTAGGTCAAGGTCAAAGTGGGTTTGTGCCA,6.71,5.42,3.68,4.73,1.29,6.04,9.42,7.89,6.5,8.27,8.63,8.56,2.16,1.39,3.95,5.56,2.52,5.18,1.68,5.14
CCTAATGGGCCAAAAAGGTCATTGATGCCGATAA,3.45,4.14,3.21,4.2,0.435,4.59,2.58,3.36,1.37,2.69,2.24,2.34,-0.601,-0.248,3.03,4.65,2.85,5.08,1.31,3.99
ACTACCAGGCCAAGGGTCACTCAAGATTAGTCCG,2.84,3.11,0.63,3.41,0.443,5.06,8.68,7.51,6.65,7.73,1.41,4.54,0.921,-0.0701,2.3,3.38,0.474,4.11,1.31,3.78
AGAACGAGGGTAATGAGTTGATAGCACGGGTGGC,-0.398,-0.272,-0.536,-0.672,-0.615,0.387,1.08,0.119,0.202,0.182,1.74,1.31,-0.702,-0.588,-0.465,0.134,1.17,-0.279,-0.76,0.509
CGTCAAAGTGCAAGGTAACGTAACAGAAAGCAGC,0.00612,0.219,-0.312,0.159,-0.589,0.731,0.773,0.593,-0.0711,0.326,0.0283,0.682,-0.0131,-0.0811,0.153,0.149,-0.225,0.344,-0.0833,2.05
AGTCAAAGTTCACTAGGTCACGTAAGATTCAGCT,6.19,6.11,5.68,4.32,1.45,6.04,9.33,7.67,4.81,7.31,5.56,6.73,1.41,1.03,4.02,5.52,3.91,5.75,1.46,5.27
TCTATTAGTTGATTAGGGCAAGCGAAACAGCGGA,0.582,0.347,0.126,0.37,0.284,0.756,-0.0527,2.03,3.67,2.81,1.88,1.33,0.35,0.93,0.455,0.314,0.381,0.428,1.01,0.893
TCTTGTCGATCAATAGAGGTTAAGAAAGTGCGCT,0.786,3.69,0.541,1.92,0.134,1.97,0.144,1.76,2.67,1.98,1.37,0.566,1.29,0.928,0.669,2.97,0.471,1.82,-0.217,1.09
CAAACTAGGTCAAGAGGTTAAAGTCCGCTTCCCG,5.05,4.32,2.01,3.13,0.567,5.3,8.91,7.27,5.14,7.16,8.33,8.39,1.58,0.849,2.66,3.48,0.622,4.85,1.25,4.47
